Values joined by “and” are separate entries in the source; they are usually repeats but may differ in a detail not shown here. Equal values may be shown once. Out of some 5,500 compounds screened, about 2,000 (36%) were called active. Another 18% or so got no clear call; they are omitted. No stated cut-off is given here; in the data, active means normalized growth mostly below about 0.91 (no sharp cut-off); inconclusive means no clear call, values can overlap the other calls; inactive means mostly above about 0.92. Some of the results follow.
Test: chemical genetic growth profiling, strain panel (AID 1159580);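 further: tested at 20 µM; growth read once vehicle control cultures reached saturation at 30 °C; 1 = growth at the plate median or of vehicle wells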
Conditions: S. cerevisiae deletion strains, growth OD

Measured: normalized growth

CCC(=O)OCC(=O)[C@@]1(OC(=O)CC)[C@@H](C)CC2C3CCC4=CC(=O)C=C[C@]4(C)C3(F)[C@@H](O)C[C@@]21C (stereo partly drawn)
0.761 (active) and 1.01 (inactive): locus YJL095W, strain BCK1, stronger effect = lower value
0.896 (active) and 0.998 (inactive): locus YHR030C, strain SLT2, stronger effect = lower value
inactive: locus YAL021C, strain ccr4, stronger effect = lower value 0.958 | locus YAL026C, strain drs2, stronger effect = lower value 1 | locus YAL030W, strain snc1, stronger effect = lower value 1 | locus YBL061C, strain skt5, stronger effect = lower value 1.01 | locus YBR009C, strain hhf1, stronger effect = lower value 0.999 | locus YBR023C, strain chs3, stronger effect = lower value 1.01 | locus YBR171W, strain sec66, stronger effect = lower value 1 | locus YBR229C, strain ROT2, stronger effect = lower value 0.925 | locus YBR231C, strain swc5, stronger effect = lower value 1.01 | locus YBR279W, strain paf1, stronger effect = lower value 1.01 | locus YCL011C, strain gbp2, stronger effect = lower value 0.988 | locus YCL016C, strain dcc1, stronger effect = lower value 1.01 | locus YCL029C, strain bik1, stronger effect = lower value 0.952 | locus YCL061C, strain MRC1, stronger effect = lower value 1.01 | locus YCL069W, strain vba3, stronger effect = lower value 0.996 | locus YCR088W, strain abp1, stronger effect = lower value 0.997 | locus YDL005C, strain med2, stronger effect = lower value 0.994 | locus YDL040C, strain nat1, stronger effect = lower value 1 | locus YDL074C, strain BRE1, stronger effect = lower value 0.793 | locus YDL101C, strain DUN1, stronger effect = lower value 0.95 | locus YDL185W, strain tfp1, stronger effect = lower value 0.927 | locus YDL192W, strain arf1, stronger effect = lower value 0.927 | locus YDR001C, strain nth1, stronger effect = lower value 0.991 | locus YDR069C, strain doa4, stronger effect = lower value 0.993 | locus YDR101C, strain arx1, stronger effect = lower value 0.948 | locus YDR137W, strain rgp1, stronger effect = lower value 1.01 | locus YDR150W, strain NUM1, stronger effect = lower value 0.974 | locus YDR159W, strain sac3, stronger effect = lower value 1.01 | locus YDR195W, strain ref2 1 | locus YDR297W, strain sur2, stronger effect = lower value 0.996 | locus YDR318W, strain mcm21, stronger effect = lower value 0.945 | locus YDR334W, strain swr1, stronger effect = lower value 1.01 | locus YDR335W, strain msn5, stronger effect = lower value 0.998 | locus YDR388W, stronger effect = lower value 0.947 | locus YDR392W, strain spt3, stronger effect = lower value 0.988 | locus YDR502C, strain sam2, stronger effect = lower value 0.926 | locus YEL003W, strain gim4, stronger effect = lower value 0.996 | locus YEL037C, strain rad23, stronger effect = lower value 0.987 | locus YEL061C, strain CIN8 (second series), stronger effect = lower value 0.989 | locus YEL061C, strain CIN8, stronger effect = lower value 0.935 | locus YER015W, strain faa2, stronger effect = lower value 0.995 | locus YER016W, strain bim1, stronger effect = lower value 1.01 | locus YER110C, stronger effect = lower value 0.952 | locus YER111C, strain swi4, stronger effect = lower value 0.999 | locus YER155C, strain BEM2 (second series), stronger effect = lower value 1.01 | locus YER155C, strain BEM2, stronger effect = lower value 0.963 | locus YFR010W, strain ubp6, stronger effect = lower value 0.993 | locus YGL078C, strain dbp3, stronger effect = lower value 0.975 | locus YGL086W, strain mad1, stronger effect = lower value 0.954 | locus YGL167C, strain pmr1, stronger effect = lower value 1 | locus YGL173C, strain kem1, stronger effect = lower value 1 | locus YGL227W, strain vid30, stronger effect = lower value 0.995 | locus YGL240W, strain doc1, stronger effect = lower value 1 | locus YGL248W, strain PDE1, stronger effect = lower value 0.943 | locus YGL253W, strain hxk2, stronger effect = lower value 1.03 | locus YHR013C, strain ard1, stronger effect = lower value 1.01 | locus YHR027C, strain rpn1, stronger effect = lower value 1 | locus YHR079C, strain IRE1 (second series), stronger effect = lower value 0.974 | locus YHR079C, strain IRE1, stronger effect = lower value 1.02 | locus YHR094C, strain hxt1, stronger effect = lower value 0.965 | locus YHR129C, strain ARP1, stronger effect = lower value 0.943 | locus YHR142W, strain chs7, stronger effect = lower value 0.988 | locus YHR200W, strain rpn10, stronger effect = lower value 0.929 | locus YIL073C, strain SPO22, stronger effect = lower value 0.825 | locus YIL125W, strain kgd1, stronger effect = lower value 0.971 | locus YIR030C, strain dcg1, stronger effect = lower value 0.959 | locus YJL092W, strain hpr5, stronger effect = lower value 0.996 | locus YJL095W, strain BCK1 (second series), stronger effect = lower value 1 | locus YJL115W, strain asf1, stronger effect = lower value 0.999 | locus YJL129C, strain trk1, stronger effect = lower value 0.951 | locus YJL134W, strain LCB3, stronger effect = lower value 0.961 | locus YJL154C, strain vps35, stronger effect = lower value 0.981 | locus YJL164C, strain tpk1, stronger effect = lower value 1 | locus YJL166W, strain qcr8, stronger effect = lower value 0.997 | locus YJL168C, strain set2, stronger effect = lower value 0.956 | locus YJL187C, strain SWE1 (second series), stronger effect = lower value 0.942 | locus YJL187C, strain SWE1, stronger effect = lower value 0.996
active: locus YAL013W, strain DEP1, stronger effect = lower value 0.876 | locus YBR021W, strain FUR4, stronger effect = lower value 0.779 | locus YDL035C, strain GPR1, stronger effect = lower value 0.846 | locus YDL134C, strain PPH21, stronger effect = lower value 0.844 | locus YDR162C, strain NBP2, stronger effect = lower value 0.708 | locus YER167W, strain BCK2, stronger effect = lower value 0.881 | locus YGR135W, strain pre9, stronger effect = lower value 0.863 | locus YGR252W, strain gcn5, stronger effect = lower value 0.71 | locus YIL066C, strain RNR3, stronger effect = lower value 0.806

From PubChem BioAssay AID1159580 (chemical genetic matrix, 2015)
